# Compound activity (PubChem)
# BAZ2B block = qHTS Assay for Inhibitors of BAZ2B; AlphaScreen BAZ2B-H3K14Ac peptide displacement; Potency, µM (highest dose often 114 µM), without a hit: top-dose activity change, negative = inhibition, actives largely listed as inhibitors; AID 504333, 2011; hit rate 4.4% among 360,000; also: % is scaled to controls: 0 for no effect and ±100 for the full control effect; nearly all actives have a fitted effect of over 60% in size
# Target sequence (Q9UIF8 whole entry, looked up): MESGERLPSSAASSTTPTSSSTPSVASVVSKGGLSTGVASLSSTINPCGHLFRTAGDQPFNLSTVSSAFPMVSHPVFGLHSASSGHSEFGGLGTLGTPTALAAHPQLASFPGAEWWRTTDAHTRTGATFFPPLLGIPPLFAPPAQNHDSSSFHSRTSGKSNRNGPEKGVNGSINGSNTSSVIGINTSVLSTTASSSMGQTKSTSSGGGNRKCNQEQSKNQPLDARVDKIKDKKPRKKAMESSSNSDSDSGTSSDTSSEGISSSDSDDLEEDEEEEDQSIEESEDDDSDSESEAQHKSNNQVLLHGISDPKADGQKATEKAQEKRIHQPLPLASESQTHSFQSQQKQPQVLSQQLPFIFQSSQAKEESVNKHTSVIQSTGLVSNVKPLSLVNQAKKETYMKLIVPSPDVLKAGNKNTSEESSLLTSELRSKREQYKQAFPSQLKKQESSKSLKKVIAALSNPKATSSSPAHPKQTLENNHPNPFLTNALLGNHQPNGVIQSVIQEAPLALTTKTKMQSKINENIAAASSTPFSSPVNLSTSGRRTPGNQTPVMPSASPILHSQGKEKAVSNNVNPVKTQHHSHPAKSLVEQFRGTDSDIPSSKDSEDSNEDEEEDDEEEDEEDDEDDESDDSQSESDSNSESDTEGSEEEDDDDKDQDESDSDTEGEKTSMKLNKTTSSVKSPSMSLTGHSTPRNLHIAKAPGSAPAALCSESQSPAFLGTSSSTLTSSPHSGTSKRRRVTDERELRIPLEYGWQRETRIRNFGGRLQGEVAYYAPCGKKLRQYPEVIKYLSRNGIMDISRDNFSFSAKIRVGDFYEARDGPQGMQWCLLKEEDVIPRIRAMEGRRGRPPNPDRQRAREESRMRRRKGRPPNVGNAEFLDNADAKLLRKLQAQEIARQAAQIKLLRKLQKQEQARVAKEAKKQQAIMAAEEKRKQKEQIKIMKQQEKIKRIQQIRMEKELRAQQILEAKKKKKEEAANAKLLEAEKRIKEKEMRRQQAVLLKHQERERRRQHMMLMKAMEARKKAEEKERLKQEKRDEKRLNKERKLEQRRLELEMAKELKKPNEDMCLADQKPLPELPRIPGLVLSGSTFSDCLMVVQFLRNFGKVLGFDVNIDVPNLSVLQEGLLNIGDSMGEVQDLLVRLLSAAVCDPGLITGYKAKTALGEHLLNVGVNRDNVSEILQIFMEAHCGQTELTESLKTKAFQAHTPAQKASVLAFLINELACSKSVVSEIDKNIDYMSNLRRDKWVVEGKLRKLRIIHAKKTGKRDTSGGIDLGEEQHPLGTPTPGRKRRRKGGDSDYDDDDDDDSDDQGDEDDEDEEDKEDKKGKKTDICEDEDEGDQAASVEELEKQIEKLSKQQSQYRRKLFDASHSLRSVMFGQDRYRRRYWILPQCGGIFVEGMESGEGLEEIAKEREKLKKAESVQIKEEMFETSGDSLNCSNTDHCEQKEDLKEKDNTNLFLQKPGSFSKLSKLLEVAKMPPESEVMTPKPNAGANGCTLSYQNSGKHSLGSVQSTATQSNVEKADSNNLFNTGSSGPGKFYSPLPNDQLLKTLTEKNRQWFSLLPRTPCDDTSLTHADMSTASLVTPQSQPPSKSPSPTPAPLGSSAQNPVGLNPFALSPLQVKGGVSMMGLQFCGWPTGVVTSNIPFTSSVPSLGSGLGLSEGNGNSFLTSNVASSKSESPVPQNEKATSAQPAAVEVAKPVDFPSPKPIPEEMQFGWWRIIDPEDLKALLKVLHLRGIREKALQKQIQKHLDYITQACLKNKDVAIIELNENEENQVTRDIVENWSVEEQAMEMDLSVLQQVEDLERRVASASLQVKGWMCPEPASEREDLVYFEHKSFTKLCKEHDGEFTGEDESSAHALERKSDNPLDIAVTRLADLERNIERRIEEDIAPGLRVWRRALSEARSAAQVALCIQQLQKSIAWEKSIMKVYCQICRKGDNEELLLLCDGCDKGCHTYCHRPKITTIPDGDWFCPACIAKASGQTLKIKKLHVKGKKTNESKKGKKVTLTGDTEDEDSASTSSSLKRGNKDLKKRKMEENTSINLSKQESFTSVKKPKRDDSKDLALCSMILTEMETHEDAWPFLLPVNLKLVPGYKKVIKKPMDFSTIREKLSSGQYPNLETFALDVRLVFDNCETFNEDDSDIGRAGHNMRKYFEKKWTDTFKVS
#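 Multi-concentration screen (max 110 uM) measuring displacement of acetylated histone H3 peptide from BAZ2B by AlphaScreen, using 50 nM protein, 50 nM peptide and 10 ug/mL streptavidin donor plus Ni-chelate acceptor beads.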
# Sfp inh = qHTS Assay for Inhibitors of Bacillus subtilis Sfp phosphopantetheinyl transferase (PPTase); hit rate 3.5% among 310,000; 4'-phosphopantetheinyl transferase ffp (Bacillus subtilis), Q9F4F7; Potency, µM, without a hit: largest response in the series, negative = inhibition, most hits filed as inhibitors; Biochemical Sfp PPTase activity, qHTS; AID 1490, 2009;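 also: the enzyme is Sfp with the accession as filed and its product quenches rhodamine fluorescence; 0% = enzyme reaction without inhibitor and -100% = no enzyme wells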
#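 Reaction rates are the 30-min fluorescence difference (ex 525, em 598 nm) in wells containing 15 nM Sfp, 5 uM rhodamine-CoA and 12.5 uM BHQ-2-YbbR at pH 7.6 with 10 mM MgCl2.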
# JMJD2A Tudor = qHTS Assay for Inhibitors of JMJD2A-Tudor Domain | Lysine-specific demethylase 4A (Homo sapiens), O75164 | Potency, µM (series often up to 114 µM), for the others: top-dose activity change, negative = inhibition, usual class: inhibitors | hit rate 4.4% among 390,000 | AID 504339, 2011 | AlphaScreen JMJD2A-Tudor / H3K4me3 peptide binding; also: % is scaled to controls: 0 for no effect and ±100 for the full control effect; nearly all actives have a fitted effect of over 50% in size
# G9a block = qHTS Assay for Inhibitors of Histone Lysine Methyltransferase G9a; Histone-lysine N-methyltransferase EHMT2 (Homo sapiens), Q96KQ7; G9a H3K9 monomethylation, AlphaScreen, 2 h; Potency, µM (series often up to 102 µM), for the others: top-dose activity, negative = inhibition, usual class: inhibitors; hit rate 8.8% among 350,000; AID 504332, 2011; also: % is scaled to controls: 0 for no effect and ±100 for the full control effect; nearly all actives have a fitted effect of over 75% in size
#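 Compounds were preincubated with 20 nM G9a for 15 min, after which biotinylated H3K9 peptide (500 nM) and SAM (20 uM) started a 2 h room-temperature reaction. Monomethylated product was quantified by antibody-based AlphaScreen chemiluminescence.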
# HP1b binding inh = HTS for Inhibitors of HP1-beta Chromodomain Interactions with Methylated Histone Tails; Potency, µM (titrated, usually from 114 µM), for the others: at the top dose activity change, negative = inhibition, most hits filed as inhibitors; hit rate 0.56% among 390,000; AlphaScreen HP1-beta / biotin-H3K9me3 peptide binding; also: nearly all actives have a fitted effect of over 70% in size
#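 AlphaScreen: HP1-beta (50 nM) preformed 30 min with biotin-H3(1-18)K9me3 peptide (50 nM) in PBS pH 7.4, 0.01% Tween-20. Compound added for 30 min at RT, then streptavidin donor/nickel chelate acceptor beads (10 ug/mL) for 30 min.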
# PLK1 PBD block = qHTS for Inhibitors of PLK1-PDB (polo-like kinase 1 - polo-box domain): Primary Screen; Plk1 PBD binding of FITC phosphopeptide, fluorescence polarization; Potency, µM, without a hit: max response, negative = inhibition, most hits filed as inhibitors; hit rate 2.8% among 360,000; AID 720504, 2013; also: series mostly up to about 57 µM; % is scaled to controls: 0 for no effect and ±100 for the full control effect; nearly all actives have a fitted effect of over 65% in size
# Numbers without * were called inactive; ? = inconclusive; / = no result shown; [ ] = another dose, or the depositor's remark. Rows were chosen to be rich in hits. Some 12% of all compounds tested hit in one or more screens of this group. Calls follow the shape of the dose curve; as a rule, active = well fitted curve in the direction sought with a large enough effect; inconclusive = small, poorly fitted or top-dose-only effect, or another doubt; inactive = no such curve, though single readings can be large; an effect the other way counts as inactive or inconclusive. Potency is read from the fitted curve at half-maximal effect.
SMILES,BAZ2B block,Sfp inh,JMJD2A Tudor,G9a block,HP1b binding inh,PLK1 PBD block
O=C1c2[nH]nc(-c3ccccc3O)c2C(c2ccc(F)cc2)N1Cc1ccco1 (stereo not given),?,-25%,?,-25%[12.7 µM],-14%,-3%
Cc1[nH]nc2c1C(c1ccsc1)C(C#N)=C(N)O2 (stereo not given),-4%,7%,-15%,-21%[59 µM],18%,?
Cc1ccc(Nc2c([N+](=O)[O-])ccc3nonc23)c(C)c1,?,-4%,?,?,?,-4%
CCOc1cccc(/C=C/c2ccc3cccc(O)c3n2)c1OC,-8%,79µM*,7%,18%[2.33 µM],18%[57 µM],-23%
S=C(Nc1ccc(Oc2ccccc2)cc1)N(CCCN1CCOCC1)Cc1ccccn1,?,-76%,-16%,32µM*,-13%,?
Nc1nnc(-c2ccco2)s1,17%,5µM*,-4%,2%[2.33 µM],38%,-8%
C=C1c2cc(C)ccc2NC(=O)N1c1ccccc1,0%,-9%,-8%,32µM*,14%,-3%
CC(=O)Nc1cccc(C(=O)Nc2ccc(S(=O)(=O)NC3=NCCCCC3)cc2)c1,4%,/,-15%,19%[0.501 µM],20%,-10%
Cc1[nH]c2ccccc2c1N=Nc1ccccc1F,40µM*,9%,45µM*,40µM*,?,4%
CCCCC(=O)NNC(=S)NC(=O)CCC,26%,79µM*,50µM*,10µM*,21%,-8%
O=C(Cc1ccccc1)NCC(=O)N1CCCCCC1,-3%,0%,-6%,14%,9%,-2%
CCN(CC)CCNC(=O)C(=O)NCC1OCCN1S(=O)(=O)c1cccs1 (stereo not given),/,/,-12%,/,24%,1%
Cc1nc2scc(C)n2c(=O)c1S(=O)(=O)NCC1CCN(Cc2ccc(Cl)cc2)CC1,-14%,20%,-24%,23%[59 µM],-4%,19µM*
O=C1C=CC2(O[C@H](c3ccccc3)[C@@H](c3ccccc3)O2)[C@H](Sc2ccccc2O)C1,/,/,79µM*,/,?,2.4µM*
O=C(NN1C(=O)/C(=C/c2cccc(O)c2)SC1=S)c1ccccc1O,45µM*,0%,45µM*,-8%[59 µM],-18%[57 µM],-27%
COc1ccc(S(=O)(=O)N2CCN(Cc3nc4ccc(C)cc4o3)CC2)cc1Cl,-30%,/,-14%,-11%[59 µM],14%,/
